Sa ugtP lethal = compounds lethal to S. aureus RN4220 ugtP deletion mutant; OD600 growth, 16 h; growth inhibition, % (no concentration beside the values); hit rate 0.54% among 330,000; AID 1259309; in the data active means growth inhibition above about 68%;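 further: plate controls were untreated wells for no effect and antibiotic for full effect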
Mtb hypoxia rep = Mtb hypoxia fluorescent reporter inhibition; hit rate 0.1% among 300,000; fluorescence inhibition, % (no concentration beside the values); M. tuberculosis hypoxia-regulated fluorescent reporter, fluorescence; in the data active means fluorescence inhibition mostly above about 23%, no sharp cut-off; inactive means mostly below about 17%
RN4220 kill = kills Staphylococcus aureus RN4220; hit rate 0.33% among 330,000; inhibition, % (concentration not given with the values); S. aureus RN4220 growth, OD600, 16 h; in the data active means inhibition above about 85%;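 further: plate controls were untreated cells for no effect and reference antibiotic for full effect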
Mtb UGM inh = inhibitors of M. tuberculosis UDP-galactopyranose mutase; purified UGM, fluorescence polarization probe displacement; P9WIQ1; hit rate 0.06% among 320,000; inhibition, % at 10 µM; in the data active means inhibition above about 10%, passing the limit was not always enough; inconclusive means no clear call, values can overlap the other calls
Target sequence (P9WIQ1 whole entry, looked up): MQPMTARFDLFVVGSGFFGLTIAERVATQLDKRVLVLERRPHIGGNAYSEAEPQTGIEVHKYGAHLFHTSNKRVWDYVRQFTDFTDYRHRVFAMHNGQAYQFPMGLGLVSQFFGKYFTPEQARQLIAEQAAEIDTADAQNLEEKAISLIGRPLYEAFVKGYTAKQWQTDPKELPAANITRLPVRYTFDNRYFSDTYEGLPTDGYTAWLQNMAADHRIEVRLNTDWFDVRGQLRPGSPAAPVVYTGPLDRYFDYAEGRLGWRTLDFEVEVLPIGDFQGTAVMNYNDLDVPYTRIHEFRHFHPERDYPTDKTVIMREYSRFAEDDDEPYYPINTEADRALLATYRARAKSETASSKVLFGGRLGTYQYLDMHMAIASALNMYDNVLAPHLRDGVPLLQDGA
Rv3671c inh = inhibitors of M. tuberculosis serine protease Rv3671c. P9WHR9. inhibition, % at 5.96 µM. hit rate 0.048% among 320,000;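 further: extracellular domain of Rv3671c used as enzyme; 0% = enzyme with DMSO and 100% = no enzyme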
Mtb betalactam = beta-lactam sensitization of Mtb H37Rv | M. tuberculosis H37Rv growth with meropenem, percent inhibition | inhibition, % at 25 µM | hit rate 0.27% among 330,000 | AID 434955; call rule not given here;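 further: growth measured after seven days incubation then overnight dye step; 0% = bacteria only wells and 100% = bacteria with antibiotic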
Rv3671c confirm = confirmation of M. tuberculosis Rv3671c protease inhibitors; hit rate 40% among 140; inhibition, % at 5.96 µM; shares compounds with Rv3671c inh
* marks the source's active call; other numbers are inactive results; ? = inconclusive; / = no result shown; + = active, no number. This is a sample that favours compounds with a hit; in the whole collection about 0.68% have one here. Unless noted, no stated cut-off is given here; in the data, active means inhibition above about 38%; inactive means the rest.

SMILES | Sa ugtP lethal | Mtb hypoxia rep | RN4220 kill | Mtb UGM inh | Rv3671c inh | Mtb betalactam | Rv3671c confirm
COc1ccc(C2CC(=O)C=C(c3ccc4[nH]ccc4c3)C2)cc1OC (stereo not given) | -3 | 0 | 1 | / | / | / | /
O=C(O)c1cc(O)c2c(c1)[C@@H]([C@H]1c3cc(C(=O)O)cc(O)c3C(=O)c3c(O[C@@H]4O[C@H](CO)[C@@H](O)[C@H](O)[C@H]4O)cccc31)c1cccc(O[C@@H]3O[C@H](CO)[C@@H](O)[C@H](O)[C@H]3O)c1C2=O | / | / | / | -1 | 71* | 13 | 21
Cc1cc(C)c(NC(=O)c2cn3c4c(c(N5CCN(C)CC5)c(F)cc4c2=O)OCC3C)c(C)c1 (stereo not given) | 61 | 6 | 15 | / | -7 | -5 | /
O=[N+]([O-])c1cc(Cl)cc(/C=N/NC(=S)Nc2ccc(S(=O)(=O)N3CCOCC3)cc2)c1O | / | / | / | 3 | 58* | 40 | 14
Cc1cc(O)ccc1N=Cc1c(C(F)(F)F)[nH][nH]c1=O | 4 | 18 | 5 | 5 | 99* | 2 | -4
O=C(O)C1C2C=CC(C2)C1C(=O)NCc1cccnc1 (stereo not given) | -2 | 1 | -1 | 1 | 77* | -5 | -9
Cc1ccc(NC2=CC(=NS(=O)(=O)c3cccs3)c3ccccc3C2=O)cc1C | 3 | -1 | 10 | / | / | / | /
COC(=O)C1=C(c2cccc(C#N)c2)CC2CCC1N2C(=O)NCCO (stereo not given) | 10 | 11 | 9 | / | / | / | /
Cc1sc(-c2ccncc2)nc1OC(=O)c1ccccc1 | 19 | -3 | 18 | 2 | 44* | 27 | 61*
COc1ccc(-c2cc(C(=O)O)c3c(C)nn(-c4ccccn4)c3n2)cc1 | -7 | / | 0 | / | 4 | 8 | /
CCn1cc(C(=O)O)c(=O)c2cc(F)c(N3CCN(C(=S)NC(=O)c4cccc(F)c4)CC3)cc21 | 9 | 16 | 12 | 1 | 9 | 14 | /
CCOC(=O)C1=C(NC(=S)NC(=O)c2ccccc2)c2ccccc2CC1C(C)C (stereo not given) | -12 | / | -6 | -6 | 55* | -3 | -12
Cc1cc2c(cc1C)C(=O)C(Br)=C(N)C2=O | 13 | -11 | 38 | / | / | / | /
CN1CCN(S(=O)(=O)c2ccc(NC(=S)NC(=O)c3ccccc3)cc2)CC1 | 46 | / | -2 | 0 | -6 | 11 | /
CN(/N=C/c1cc([N+](=O)[O-])ccc1O)c1ccccc1 | / | / | / | 1 | 6 | -2 | /
NC(=O)C1CC2(CC(c3cccc(NC(=O)C4CCC(=O)N4)c3)=NO2)CN1C(=O)c1ccc(Cl)cc1 (stereo not given) | -3 | 12 | 5 | / | / | / | /
CC(=O)[C@]1(O)Cc2c(O)c3c(c(O)c2[C@@H](O[C@H]2C[C@H](N)[C@H](O)[C@H](C)O2)C1)C(=O)c1ccccc1C3=O | / | / | / | 70* | 69* | 99 | 81*
Cc1cc(C)cc(-n2c(O)c(C=NC3CCS(=O)(=O)C3)c3ccccc3c2=O)c1 (stereo not given) | 1 | -6 | 2 | -2 | 58* | -3 | 48*
O=C(C=CNc1ccccc1Br)c1ccccn1 | -8 | 4 | 9 | / | / | / | /
C[C@]12CCC3c4ccc(OC5OC(C(=O)O)C(O)C(O)C5O)cc4CCC3C1CC(O)C2O (stereo not given in full) | 4 | -7 | 3 | / | / | / | /
COc1ccc(C(=O)N/N=C/c2cc3ccccc3[nH]c2=S)cc1 | / | / | / | 5 | 44* | 40 | 45*
NNC(=O)c1cc2ccccc2cc1O | -6 | 4 | 2 | 2 | 37* | -5 | -5
CCCCNC(=O)COC(=O)c1ccc(Cl)c(S(N)(=O)=O)c1 | / | / | / | 0 | 43* | -5 | -5
COc1cccc(CSc2nc3ccncc3[nH]2)c1 | -1 | -3 | 0 | -5 | 183* | 4 | -1
O=C1C=C(c2ccc(-c3ccccc3)cc2)CC(c2ccc3c(c2)OCO3)C1 (stereo not given) | 3 | 17 | 5 | / | / | / | /
SMILES | Sa ugtP lethal | Mtb hypoxia rep | RN4220 kill | Mtb UGM inh | Rv3671c inh | Mtb betalactam | Rv3671c confirm
O=C(NC(=S)Nc1ccccc1N1CCCC1)c1ccc(F)cc1 | 79 | 0 | 5 | -2 | -16 | -1 | /
O=C(NC(=S)NNC(=O)c1ccccc1O)c1cccnc1 | 2 | 3 | 19 | 2 | 47* | 6 | 44*
O=C(NCc1cccs1)c1cccc(Nc2nc3ccc(Br)cc3[nH]2)c1 | -5 | 8 | -1 | 0 | 43* | -9 | 37*
Cc1ccc(NC(=O)CCC(=O)NN=Cc2ccc([N+](=O)[O-])o2)cc1C | 0 | 7 | 13 | / | / | / | /
Cc1cc(OC(=O)c2ccco2)c2c3c(c(=O)oc2c1)CCCC3 | -19 | / | -4 | -2 | 60* | 100 | 73*
NC(=O)C1CCOc2c(F)cc([N+](=O)[O-])cc2C(=O)NC(CO)C(=O)NCC(=O)N1 (stereo not given) | 8 | 10 | 6 | / | / | / | /
COc1ccc(S(=O)(=O)Nc2cc(C(C)C)c(O)cc2C)cc1 | 6 | 4 | 10 | 3 | -5 | -5 | /
O=C(/C=C(\O)c1ccccc1)C(=O)NNC(=O)c1ccccc1 | / | / | / | 1 | -1 | -1 | /
CC1(C)Cc2c(C#N)c(NCCc3ccccc3)nc(-c3ccco3)c2CO1 | 14 | -2 | 17 | 0 | 81* | -13 | 15
CC(=O)OC1C=COC(C)C1OC(C)=O (stereo not given) | -3 | 4 | 6 | / | / | / | /
C=CCC1CCCC(=O)N2CCC(O)C12 (stereo not given) | 1 | 20 | 5 | / | / | / | /
COc1cc(OC)nc(NC(=O)COC(=O)c2cccc(Cl)c2)n1 | 1 | -1 | 0 | 0 | + | 0 | -15
O=C(O)C1Nc2c(O)cc(Cl)c([N+](=O)[O-])c2C2C=CCC12 (stereo not given) | -20 | 18 | 27 | 1 | 49* | 7 | 18
C=CCn1cc(/C=N/Nc2nc3ccccc3[nH]2)c2ccccc21 | / | / | / | 0 | 40* | 91 | 68*
c1ccc(CCN2CN=C(Nc3nc4ccccc4s3)NC2)cc1 | 3 | 5 | 0 | -1 | 78* | 95 | 9
Cc1cccc(CSC(=N)N)c1 | 5 | 3 | -2 | 4 | 4 | -1 | /
C=CCNC(=S)N1CCN(C2CCCCC2)CC1 | 8 | 13 | 3 | 1 | 40* | -3 | -1
C=CCNC(=O)C(=Cc1ccccc1OCC)NC(=O)c1ccccc1 | 0 | -5 | 1 | / | / | / | /
O=C(N/N=C/c1cc([N+](=O)[O-])ccc1O)NC12CC3CC(CC(C3)C1)C2 | / | / | / | 1 | 52* | 57 | 20
Cc1noc(C(=O)Nc2ccc(F)c(Cl)c2)c1Cl | 11 | 5 | 0 | -3 | 61* | 0 | -5
N#C/C(=N\Nc1cccc(C(F)(F)F)c1)C(=O)c1csc(-c2cccnc2)n1 | / | / | / | 4 | -4 | 10 | /
CCN1/C(=C/C=C/c2oc3ccc(-c4ccccc4)cc3[n+]2CC)Oc2ccc(-c3ccccc3)cc21 | 100* | -194 | 97* | ? | 60* | 95 | -16
COc1ccccc1NC(=O)C1C2C=CC(C2)C1C(=O)NCc1cccnc1 (stereo not given) | 6 | 19 | 0 | 4 | 4 | -7 | /
Cc1cccc2c(N=O)c(O)[nH]c12 | -8 | 11 | 6 | 1 | 48* | -9 | 31

Screening data deposited in PubChem by several laboratories.
